Compound activity as filed in PubChem.
SMARCA2 activ: SMARCA2 function activation, primary screen | MG213 cells, MMTV-luciferase reporter, dexamethasone, overnight | activation, % at 9.1 µM | actives 1% (n = 370,000) | AID 652017; in the data active = activation above about 7.8%
KLK7 zymogen act: activators of human kallikrein-7 zymogen | purified proKLK7, EDANS-DABCYL substrate fluorescence; 100% is mature enzyme control, 0% vehicle | activation, % at 7 µM | actives 0.9% (n = 370,000) | AID 652039;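 active = activation above the mean of all tested compounds plus 3 SD, computed per campaign excluding outliers beyond control limits, cut at about 13% in these data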
FAS TE block: blocks the thioesterase domain of human fatty acid synthase; actives 0.67% (n = 360,000); AID 602261; inhibition, % at 15 µM; recombinant FAS-TE, OMFH fluorogenic substrate, fluorescence endpoint; P49327;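 active = compounds whose normalised, plate-corrected inhibition of enzyme fluorescence in the single-dose primary screen is 50% or more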
GAA850 FXN act: increases GAA850 frataxin promoter reporter activity; activation, % at 6 µM; HEK293 lucGAA850 FXN promoter luciferase reporter, 24 h; percent of 10 µM SAHA response; actives 0.56% (n = 360,000); AID 540364;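 active = activation above the average of all compounds screened plus 3 SD, cutoff fixed separately per campaign, cut at about 7.5% in these data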
FAS-TE inh conf: FAS thioesterase (human) inhibition, confirmation; shares compounds with FAS TE block; recombinant FAS-TE, OMFH fluorogenic substrate, fluorescence; inhibition, % at 15 µM; actives 45% (n = 2,300);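 active = compounds inhibiting the enzyme by at least 50% at 15 µM in any one of the replicates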
Of the large screens only hits and unclear results are named; the others gave an inactive call (follow-up assays come after a bar, where shown). Compounds with a hit are over-represented: about 2.9% of the library has one in this group of screens.

CCOC(=O)Cn1nc(-c2ccc(Cl)cc2)ccc1=O	none
O=C(O)CSc1cc(C(=O)c2ccccc2O)cn2c(=O)c3c(-c4ccccc4)csc3nc12	FAS TE block 70 | FAS-TE inh conf 79
O=C1OCCN1C(=O)[C@H]1[C@H](c2ccc(Cl)cc2)C(c2ccc(F)cc2)=NN1c1ccc(Br)cc1	FAS TE block 88 | FAS-TE inh conf inactive
Cc1ccc(C2C3=C(CC(C)(C)CC3=O)Nc3n[nH]c(C)c32)cc1 (stereo unspecified)	none
O=C(CN1CCN(c2cccc(Cl)c2)CC1)Nc1ccc([N+](=O)[O-])cc1C(=O)Nc1ccccc1F	FAS TE block 60 | FAS-TE inh conf inactive
Cc1ccc(C(=O)CN(CCCC(N)=O)S(=O)(=O)c2ccc([N+](=O)[O-])cc2)cc1	FAS TE block 68 | FAS-TE inh conf 52
C[C@@]12C(=O)N(c3ccc(Cl)cc3)C(=O)N1[C@@H]1c3ccccc3OC[C@@H]1[C@H]2c1ccccc1	none
CCC1CCc2sc(C(=O)N3CCN(c4ccccn4)CC3)cc2C1 (stereo unspecified)	none
CCCCCCCCCCCC(=O)NC(Cc1ccc(OC)c([N+](=O)[O-])c1)C(=O)O (stereo unspecified)	none
CCCOc1ccc(NC(=O)Cc2ccc(S(=O)(=O)N3CCOCC3)s2)cc1OCCC	none
CC(C)Oc1ccc(S(=O)(=O)N2CCCCC2)cc1NC(=O)C1=COCCO1	none
O=C(NC1CCCCC1)c1ccc(CS(=O)(=O)c2ccc(Cl)cc2)o1	none
Cc1ccc2oc(-c3ccc(C)c(NC(=O)Cc4cccs4)c3)nc2c1	none
CC(C(=O)Nc1c2c(cc3c1CCC3)CCC2)N1CCCC1 (stereo unspecified)	none
C[C@@]12C(=O)N(Cc3ccc(F)cc3)CC(=O)N1[C@H]1c3cc(Cl)ccc3OC[C@@H]1[C@@H]2c1ccccc1	FAS TE block 84 | FAS-TE inh conf inactive
O=S(=O)(c1cccc(C(F)(F)F)c1)N1CCN(c2nnnn2-c2ccccc2)CC1	none
O=C(NCC1CCCCC1)C12CN(Cc3ccccc3)CC1C(c1cccc([N+](=O)[O-])c1)=NO2 (stereo unspecified)	FAS TE block 54 | FAS-TE inh conf inactive
Cc1ccc(S(=O)(=O)NCCC(=O)OCn2nnc3ccccc3c2=O)cc1	none
CCOC(=O)CCSc1nc2c(c(C(F)(F)F)c1C#N)CCC2	FAS TE block 71 | FAS-TE inh conf 65
O=C(Nc1nc(-c2ccc(F)c(F)c2)cs1)c1cc([N+](=O)[O-])ccc1N1CCOCC1	FAS TE block 55 | FAS-TE inh conf inactive
COc1ccccc1[C@@H]1C(c2ccccc2)=NN(c2ccccc2)[C@H]1C(=O)N1CCOC1=O	FAS TE block 55 | FAS-TE inh conf inactive
CC(C)CN(C(=O)c1cccc(S(=O)(=O)N2CCN(c3ccc(F)cc3)CC2)c1)C1CCS(=O)(=O)C1 (stereo unspecified)	none
O=C(/C=C/c1cccc([N+](=O)[O-])c1)NCCc1ccc(F)cc1	FAS TE block 52 | FAS-TE inh conf 51
Cc1ccc2nc(NC(=O)c3ccco3)sc2c1	none
N#Cc1cccnc1N1CCN(C(=O)c2[nH]c(C(F)(F)F)nc2-c2ccccc2)CC1	none (no result: GAA850 FXN act)
Cc1noc(C)c1COC(=O)c1cc(S(=O)(=O)N2CCOCC2)ccc1F	none
CN(Cc1ccc(C(C)(C)C)cc1)C(=O)Cc1ccc(S(=O)(=O)N2CCOCC2)s1	FAS TE block 85 | FAS-TE inh conf 89
COc1ccc([C@@H]2[C@@H]3C(=O)N(C(C)(C)C)C(=O)[C@@H]3[C@]3(Cc4ccc(Cl)cc4)C(=O)N(c4ccc(Br)cc4)C(=O)N23)cc1	FAS TE block 88 | FAS-TE inh conf 55
O=[N+]([O-])c1c(NCCCO)cc(Sc2ccc(Cl)cc2)c2nonc12	FAS TE block 61 | FAS-TE inh conf 49
CCN1CCSc2ccc(C(=O)Nc3ccc(NC(C)=O)cc3)cc21	none
C[C@]12C(=O)N(c3ccc(F)cc3)C(=O)N1[C@H]1c3ccccc3OC[C@@H]1[C@H]2c1ccccc1	FAS TE block 89.3 | FAS-TE inh conf inactive
COc1ccc(C2Nc3ccccc3C(=O)N2Cc2ccco2)cc1COc1ccccc1F (stereo unspecified)	none
C/C(=N\NC(=O)c1cccnc1)c1ccc(Br)cc1	none
COc1ccc2c(c1)OC[C@H]1[C@H]2N2C(=O)CN(Cc3ccc(F)cc3)C(=O)[C@@]2(C)[C@H]1c1ccccc1	FAS TE block 61 | FAS-TE inh conf inactive
COc1ccc(C2=NN(C(=O)c3ccc(Cl)c([N+](=O)[O-])c3)C(c3ccccc3)C2)cc1 (stereo unspecified)	FAS TE block 56 | FAS-TE inh conf inactive
O=C(NCc1ccc(C(F)(F)F)cc1)C1CC(c2c(Cl)cccc2Cl)=NO1 (stereo unspecified)	FAS TE block 55 | FAS-TE inh conf 55
Cc1nn(Cc2ccc([N+](=O)[O-])cc2)c(=O)n1-c1cccc(Cl)c1	FAS TE block 66 | FAS-TE inh conf 75
Cc1cc(Cl)ccc1NC(=O)Nc1c(C)n(-c2ccccc2)c(=O)n1C	none
O=c1cc(CN2CCN(c3ccccc3)CC2)nc2scc(-c3ccccc3)n12	none
CN1CCN(c2ccc(-c3cc(NC=O)c4ncc(-c5ccccc5)n4c3)cc2)CC1	none
Cc1cccc(C2Nc3ccccc3C(=O)N2NC(=O)c2ccc([N+](=O)[O-])cc2)n1 (stereo unspecified)	FAS TE block 53 | FAS-TE inh conf 62
Cc1coc2c(C)c3oc(=O)c4c(c3cc12)CCCC4	none
Cc1cccc([C@@H]2[C@@H]3C(=O)N(Cc4ccccc4)C(=O)[C@@H]3[C@]3(Cc4ccc(Cl)cc4)C(=O)N(c4cccc(Br)c4)C(=O)N23)c1	FAS TE block 91.4 | FAS-TE inh conf inactive
CCOC(=O)c1cc2c(=O)n3cccc(C)c3nc2n(CCCOC)c1=NC(=O)c1cccnc1	FAS TE block 54 | FAS-TE inh conf inactive
CCc1ccc(NC(=O)C(C)OC(=O)c2cccc(S(=O)(=O)N3CCc4ccccc4C3)c2)cc1 (stereo unspecified)	FAS TE block 52 | FAS-TE inh conf inactive
CC(=O)c1cccc2c1OC(C)C(=O)N2Cc1ccc(Cl)cc1 (stereo unspecified)	FAS TE block 57 | FAS-TE inh conf 62
Cc1ccccc1Cn1c(C)nc2ccc([N+](=O)[O-])cc2c1=O	FAS TE block 61 | FAS-TE inh conf 51
C[C@H](O)[C@@H]1CN2CCc3c([nH]c4cccc(-c5ccccc5)c34)[C@@H]2C[C@@H]1N(C)CC1CCCCC1	none (no result: FAS TE block, GAA850 FXN act)
O=C(/C=C/c1cccc([N+](=O)[O-])c1)NCCSCc1cccc(Cl)c1	FAS TE block 58 | FAS-TE inh conf 66
COc1ccccc1N1CCN(c2ccc3c(c2)S(=O)(=O)c2cccc(C(=O)NCc4cccc(F)c4)c2C3=O)CC1	FAS TE block 64 | FAS-TE inh conf inactive
C/C(=N\Nc1ncc(Cl)cc1Cl)c1ccc(OC(F)F)cc1	FAS TE block 51.9 | FAS-TE inh conf 58.8
COc1ccc(-c2ccc(=O)[nH]n2)cc1	none (no result: SMARCA2 activ, KLK7 zymogen act)
